Laboratory results as given in PubChem BioAssay AID463173 (ICCB-Longwood Screening Facility, Harvard Medical School, 2010).
Screen size: about 52,000 compounds; about 1,700 (3.3%) were called active. For the sample, actives were picked, then their nearest neighbours and some compounds at random. A number with no mark means an inactive call. Cut-off read from the data, not from the text of the source: active = survival mostly below about 52% (no sharp cut-off); inactive = mostly above about 56%.

System: Wild type
Experiment: S. aureus survival, RN4220 and DeltatarO strains – OD600, teichoic acid synthesis inhibitors, primary screen (AID 463173)
Details: S. aureus RN4220 wild type/DeltatarO growth, OD600, 18 h, stronger effect = lower value, screened at 18.75 µg/mL (by protocol)

| Structure (SMILES) | survival |
| --- | --- |
| CCCC(=O)n1nc(-c2cccnc2)nc1NCc1ccc(OC)cc1 | 86% |
| Clc1ccc(OCc2nc3ccccc3n2Cc2ccccc2)c(Cl)c1 | 7% (active) |
| O=C(c1cc2ccccc2oc1=O)N1CCCCCC1 | 88% |
| Cc1ccccc1NC(=O)C(Cc1ccccc1)N1Cc2ccccc2C1=O (stereo not drawn) | 76% |
| CC(C)CCn1c(SCc2cccc(F)c2)nc2ccsc2c1=O | 76% |
| CCC(=O)Nc1ccc2c(c1)C(=O)OC2 | 110% |
| Cc1cccc(CNC(=O)CCn2ccc3cc(S(=O)(=O)N4CCCC4)ccc32)c1 | 76% |
| Cc1ccc(CNC(=O)CN2CCN(Cc3ccc(F)cc3Cl)C2=O)cc1 | 81% |
| CCn1cnc2cc(NCc3ccc(N(C)C)cc3)ccc21 | 94% |
| COc1cc(NC(=O)CCc2c(C)n(C)c3cc(-c4ccccc4C)nn3c2=O)cc(OC)c1OC | 130% |
| CC1=C(C(=O)Nc2cccc(Cl)c2C)C2(CCCCCC2)OC1=O | -2% (active) |
| COc1ccccc1N1CCN(c2ncnc3c2c(-c2ccccc2)cn3-c2cccc(Cl)c2)CC1 | 74% |
| COC(=O)c1ccc(NC(=O)CSc2cn(CC(=O)N3CCCCC3)c3ccccc23)cc1 | 89% |
| COc1ccc(COC(=O)c2[nH]c3c(c2C)C(=O)CC(c2ccc(OC)c(OC)c2)C3)cc1 (stereo not drawn) | 92% |
| CN(C)CCN(Cc1ccco1)C(=O)c1cc2c(s1)-c1ccccc1OC2 | 70% |
| CCc1ccccc1NC(=O)CN1CCC(NC(=O)NC2CCCCC2)CC1 | 102% |
| O=C(CN1c2ccccc2S(=O)(=O)c2ccccc21)Nc1ccccc1Cl | 65% |
| CCc1ccccc1NC(=O)CCCN1C(=O)CCn2nc(-c3cn(C)c4ccccc34)cc21 | 134% |
| CCc1ccc(NC(=O)CC2C(=O)N(c3cccc(OC)c3)C(=O)N2C2CCCC2)cc1 (stereo not drawn) | 120% |
| CC(=O)Nc1c(C)nn(-c2ccccc2)c1N1CCC(C(=O)NCc2ccccc2Cl)CC1 | -4% (active) |
| CCCCNC(=O)c1nn(-c2ccc(C)cc2)c(=O)c2c1c1ccccc1n2C | 79% |
| CCOC(=O)c1cnc2c(ccc3ccccc32)c1Nc1cccc(C(F)(F)F)c1 | 37% |

| Structure (SMILES) | survival |
| --- | --- |
| CCn1c(SC)nnc1C1CCCN(C(=O)c2ccccc2-c2ccccc2)C1 (stereo not drawn) | 120% |
| Cc1ccc(-c2cn3c(n2)sc2cc(C(=O)NCCC4=CCCCC4)ccc23)c(C)c1 | 100% |
| CC(C)CNc1nc(NC(C)(C)C)nc(Oc2ccc(=O)n(-c3ccccc3)n2)n1 | 84% |
| Cc1ccc(C)c(Nc2ncnc3c2cnn3-c2ccc(F)cc2)c1 | -3% (active) |
| Cc1cccn2c(=O)c(C(=O)N3CCN(c4ccccc4)CC3)cnc12 | 22% |
| Cc1ccc(-c2nc(CCNC(=O)C(=O)Nc3ccc(C)c(Cl)c3)cs2)cc1 | 47% |
| COCCCNC(=O)c1ccc(Cn2c(=O)c3ccccc3n(CC(=O)Nc3ccc(C)cc3C)c2=O)cc1 | 100% |
| Cc1ccc(C)c(NC(=O)Cn2c(=O)n(CCCS(=O)(=O)C3CCCCC3)c(=O)c3ccccc32)c1 | 119% |
| CCC(Sc1ncnc2sc3c(c12)CCCC3)C(=O)OC(C)C (stereo not drawn) | -2% (active) |
| COc1ccc(N2CCN(C(=O)Cn3cnc4nc5c(cc4c3=O)CCCC5)CC2)cc1 | 78% |
| CCOc1ccc(CCNC(=O)C2CCN(c3ncnc4c3nc3n4CCCCC3)CC2)cc1 | 119% |
| CCN1CCN(c2cc(C)c3cc(NC(=O)c4cccc(Cl)c4)ccc3n2)CC1 | 57% |
| CCOc1ccccc1NC(=O)CN1C=NS(=O)(=O)c2ccccc21 | 59% |
| COc1ccc(-c2nc3scc(CCNS(=O)(=O)c4ccccc4F)n3n2)cc1 | 57% |
| COc1ccccc1CCNC(=O)c1cccn1-c1nnc(N2CCCCC2)s1 | 87% |
| Cc1cc(C)cc(NC(=O)C2CCN(S(=O)(=O)c3cccc(-c4noc(C)n4)c3)CC2)c1 | -6% (active) |
| CCOc1ccc(NCc2n[nH]c(=S)n2-c2ccc(C)cc2)cc1 | 122% |
| Cc1cccn2c(=O)cc(COc3cccc(NC(=O)c4ccccc4F)c3)nc12 | -6% (active) |
| CCCN1CCc2nc(SCC(=O)Nc3ccc(C)c(Cl)c3)[nH]c(=O)c2C1 | 99% |
| COC(=O)c1ccc(NC(=O)c2cccc3c2C(=O)N(C2CCCCC2)C3)cc1 | 88% |
| O=C(Nc1ccc(NC(=O)C2CC23CCC3)cc1)C1CC12CCC2 (stereo not drawn) | 118% |
| c1ccc(C(c2nnnn2C2CCCC2)N2CCN(c3ccccc3)CC2)cc1 (stereo not drawn) | 108% |

| Structure (SMILES) | survival |
| --- | --- |
| CCOC(=O)/C(C#N)=C(\O)c1ccccc1 | 104% |
| COc1ccc(CNC(=O)c2ccc3c(c2)N(Cc2ccc(C)cc2)CCS3)cc1 | 93% |
| COc1ccc(C)cc1NC(=O)Cn1c(=O)oc2cc(S(=O)(=O)N3CCCCC3)ccc21 | 94% |
| N#Cc1nc(COc2ccccc2Cl)oc1NCCc1ccccc1 | 25% |
| CC(C)Cn1c(-c2cccc(Br)c2)nc2ccccc21 | 27% (active) |
| COc1ccc(NC(=O)C2CCCN(S(=O)(=O)c3ccc(F)cc3)C2)cc1 (stereo not drawn) | 85% |
| CCS(=O)(=O)c1ccccc1C(=O)Nc1ccc(-c2nc3ccccc3s2)cc1 | 77% |
| Cc1ccc(CNS(=O)(=O)c2cc3c(cc2Cl)NC(=O)CO3)o1 | 124% |
| CC1(C)N=C(SCc2ccc(Cl)cc2)c2ccccc2N1 | 143% |
| Cc1ccc(OCCn2cc(C(=O)C3CCCCC3)c3ccccc32)cc1 | 1% (active) |
| CN1C(=O)C(CC(=O)NCC2CCCCC2)SC1=Nc1ccccc1 (stereo not drawn) | 99% |
| Cc1ccc2[nH]c3c(=O)n(CC(=O)N(C)Cc4ccccc4)ncc3c2c1 | -3% (active) |
| CCOc1ccc(-c2cc(NC(=O)Nc3cccc(C(C)=O)c3)c(C(=O)OC)s2)cc1 | 81% |
| COc1ccc(C(=O)Nc2cc(-c3nc4ccccc4s3)ccc2OC)cc1 | 5% (active) |
| COc1ccc2c(c1)cc1c(=O)n(CC(=O)NCCc3ccccc3)nc(C)n12 | 81% |
| COC(=O)C1CCCc2c1[nH]c1ccc(Cl)cc21 (stereo not drawn) | 142% |
| COc1ccc(NC(=O)Cn2cnc3ccc(S(=O)(=O)N4CCC(C)CC4)cc3c2=O)cc1Cl | 158% |
| CCN(CC)C(=O)Cn1c(=O)n(-c2ccc(Cl)cc2)c(=O)c2c3c(sc21)CCC3 | 73% |
| COCCCNC(=O)CSc1nc2cc3c(cc2c(=O)n1CCCC(=O)NCc1ccc(OC)cc1)OCO3 | 70% |
| Cc1ccccc1OCc1nc2ccccc2n1Cc1ccccc1Cl | 0% (active) |
| CCOc1ccc(-c2nc(-c3ccccc3)c(-c3ccccc3)[nH]2)cc1OCC | 163% |
| Cc1nn(C)c(C)c1CCNC(=O)Nc1ccccc1C(F)(F)F | 1% (active) |

| Structure (SMILES) | survival |
| --- | --- |
| Cc1nn(CC(=O)NCCc2ccc(Cl)cc2)c(=O)c2cc3cc(F)ccc3n12 | 74% |
| CCc1ccc(C(=O)CC2(O)C(=O)N(CCc3ccccc3)c3ccc(Br)cc32)cc1 (stereo not drawn) | 36% |
| COc1ccc(NC(=O)c2cc3c(=O)n(Cc4cccnc4)ccc3nc2C)cc1Cl | 124% |
| COc1ccc(-c2nc3ccccc3s2)cc1NC(=O)COc1cccc(C)c1 | 39% |
| O=C(CN1C(=O)C2(SCC(=O)N2c2ccccc2)c2ccccc21)NCc1ccccc1Cl (stereo not drawn) | 97% |
| CCOc1ccc(NC(=O)c2ccc(NC(=O)N3CCSc4ncccc43)cc2)cc1 | 64% |
| Fc1ccc(-c2cn3cc(Cc4ccccc4Cl)sc3n2)cc1 | 53% |
| CCc1nn2c(=O)c(S(=O)(=O)Nc3ccc(C)cc3C)c(C)nc2s1 | 75% |
| CCCC(=O)C1=C(c2ccc(C)cc2)N(C(=O)CCC)n2cnnc2S1 | 134% |
| CCC(C)NC(=O)CCC(=O)N1Cc2ccccc2Oc2ncccc21 (stereo not drawn) | 121% |
| O=C(Nc1ccc(OCc2cc(=O)n3c4c(sc3n2)CCCC4)cc1)c1cccc(F)c1 | 78% |
| Cc1ccc2nc(NC(=O)CSc3nccn3Cc3ccc(F)cc3)sc2c1 | 80% |
| CC1(C)OC(c2ccccc2)CC1=O (stereo not drawn) | 98% |
| Cc1ccc(Cc2c(C)nc3c(-c4ccccc4)c(C)[nH]n3c2=O)cc1 | -11% (active) |
| COc1ccc(-c2nnn3c2nc(N2CCCC(C)C2)c2ccccc23)cc1 (stereo not drawn) | 0% (active) |
| CN(C)c1ccc(CNC(=O)C2COc3ccccc3C2)cc1 (stereo not drawn) | 0% (active) |
| Cc1ccc(CNC(=O)CCCc2nnc3n(C)c(=O)c4sccc4n23)cc1 | 92% |
| COc1cccc(NS(=O)(=O)c2ccc3[nH]cc(C(=O)NC4CCCCC4)c(=O)c3c2)c1 | 50% |
| O=C(Nc1cc(-c2nc3ccccc3o2)ccc1Cl)c1cccc2c(Cl)cccc12 | 64% |
| CS(=O)(=O)n1c(=O)sc2ccccc21 | 121% |
| Cc1cccc(C(=O)N2CCc3cc(CNC(=O)c4ccnn4C)ccc32)c1 | 90% |
| O=C(CCSCc1ccc(Cl)cc1)NCCc1ccccc1 | -6% (active) |
